Data published in PubChem BioAssay (NCI).
Compounds without any hit were thinned out: in the full panel of roughly 83,000, 20% have a hit.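 How to read the values: 0–100, growth inhibition (40 = 60% inhibited); 0, no net growth; -100 to 0, cell death (-40 = 40% of starting cells died; -100 = all dead).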 Values without a mark were called inactive. The source made the active and inactive calls. The calls were made as follows: active = growth percent below 10; inactive = the rest.

What was measured:
Assay in all cases: NCI-60 one-dose screen, 48 h (100 = growth as untreated, 0 = no growth, -100 = all killed)
Settings in all cases: 10 µM unless noted
[1] = tested on: NCI-H23 lung
[2] = tested on: NCI-H226 lung
[3] = tested on: NCI-H322M lung
[4] = tested on: HOP-62 NSCLC
[5] = tested on: NCI-H460 lung
[6] = tested on: HOP-92 NSCLC
[7] = tested on: NCI-H522 lung
[8] = tested on: A549/ATCC NSCLC
[9] = tested on: 786-0 renal
[10] = tested on: COLO 205 colon

## COc1ccc(-c2ccc(-c3ccc(C(=N)N)cc3)s2)cc1Cl
[1]
  growth: 61.4%
[2]
  growth: 92.8%
[3]
  growth: -35.5% (active)
[4]
  growth: 34.5%
[5]
  growth: -66.4% (active)
[6]
  growth: 75.8%
[7]
  growth: -36.1% (active)
[8]
  growth: -48.2% (active)
[9]
  growth: -83.1% (active)
[10]
  growth: -36.1% (active)

## O=S(=O)(NCCCNc1nccc(-c2c(-c3ccc(F)c(O)c3)nc3sccn23)n1)c1ccccc1
[1]
  growth: 58.3%
[2]
  growth: 97.7%
[3]
  growth: 87.7%
[4]
  growth: 89.1%
[5]
  growth: 62.2%
[6]
  growth: 55.4%
[7]
  growth: 52.1%
[8]
  growth: 63.8%
[9]
  growth: 87.2%
[10]
  growth: 30.4%

## N#CC1=C(c2ccccc2)Nc2c(c(-c3ccc(Cl)cc3)nn2-c2ccccc2)C12C(=O)Nc1ccc(Cl)cc12 (stereo not given)
[1]
  growth: 92.1%
[2]
  growth: 80.7%
[3]
  growth: 91.3%
[4]
  growth: 77.3%
[5]
  growth: 71.2%
[6]
  growth: 61.8%
[7]
  growth: 72.2%
[8]
  growth: 54.7%
[9]
  growth: 79.2%
[10]
  growth: 73%

## CCN1C(=S)N(c2ccccc2)C2C1NN=c1s/c(=C3\C(=O)N(C(C)C)c4ccccc43)c(=O)n12 (stereo not given)
[1]
  growth: 75.4%
[2]
  growth: 66.7%
[3]
  growth: 82.8%
[4]
  growth: 73.4%
[5]
  growth: 47.8%
[6]
  growth: 100%
[7]
  growth: 78.6%
[8]
  growth: 57.8%
[9]
  growth: 93.7%
[10]
  growth: 89.4%

## CCSc1oc(-c2ccccc2)nc1[P+](c1ccccc1)(c1ccccc1)c1ccccc1
[1]
  growth: -11.8% (active)
[2]
  growth: -2.47% (active)
[3]
  growth: -6.18% (active)
[4]
  growth: 0.275% (active)
[5]
  growth: 0.695% (active)
[6]
  growth: -27.9% (active)
[7]
  growth: -20.3% (active)
[8]
  growth: 9.29% (active)
[9]
  growth: 13.4%
[10]
  growth: -45.5% (active)

## Cc1ccc(-c2nc(N3CCCNCC3)c3oc(-c4ccc(C)cc4)nc3n2)cc1
[1]
  growth: 91.1%
[2]
  growth: 101%
[3]
  growth: 16.5%
[4]
  growth: 71.8%
[5]
  growth: -37.5% (active)
[6]
  growth: 60.9%
[7]
  growth: 65%
[8]
  growth: -62.3% (active)
[9]
  growth: -96.2% (active)
[10]
  growth: -71.6% (active)

## CC(=O)/C(=C\c1c(-c2ccccc2)[nH]c2ccccc12)S(C)(=O)=O
[1]
  growth: 33.7%
[2]
  growth: 69.1%
[3]
  growth: 58.2%
[4]
  growth: 50.5%
[5]
  growth: 4.15% (active)
[6]
  growth: 42%
[7]
  growth: 29.6%
[8]
  growth: 42.8%
[9]
  growth: 22.8%
[10]
  growth: 21.2%

## Oc1c(I)cc(I)cc1CNCc1ccccn1
[1]
  growth: 52.4%
[2]
  growth: 62.5%
[3]
  growth: 40.1%
[4]
  growth: 28.3%
[5]
  growth: 19.9%
[6]
  growth: 63.2%
[7]
  growth: 4.61% (active)
[8]
  growth: 23.6%
[9]
  growth: 36.1%
[10]
  growth: 74.1%

## CCOc1ccccc1Cn1ccnc1CCc1c(Cl)c(O)cc(O)c1C(=O)OC
[1]
  growth: 95.4%
[2]
  growth: 102%
[3]
  growth: 83%
[4]
  growth: 85.9%
[5]
  growth: 104%
[6]
  growth: 90.4%
[7]
  growth: 76.2%
[8]
  growth: 87.7%
[9]
  growth: 101%
[10]
  growth: 102%

## O=C(Nc1ccccc1)Nc1ncnc2c1ncn2-c1ccc(Cl)cc1
[1]
  growth: 88.5%
[2]
  growth: 65%
[3]
  growth: 79.3%
[4]
  growth: 75.4%
[5]
  growth: 46.3%
[6]
  growth: 97.3%
[7]
  growth: 85.4%
[8]
  growth: 83.7%
[9]
  growth: 46.9%
[10]
  growth: 86.8%

## COc1ccc(C(=O)/C=C/c2c(C(F)(F)F)nc3ccccn23)cc1OC
[1]
  growth: 0.445% (active)
[2]
  growth: 79.4%
[3]
  growth: 24%
[4]
  growth: 11.1%
[5]
  growth: -33.6% (active)
[6]
  growth: 5.04% (active)
[7]
  growth: 10.8%
[8]
  growth: 43.1%
[9]
  growth: 10.3%
[10]
  growth: -1.6% (active)

## C=C1C(=O)O[C@H]2[C@H]1CC/C(Cn1cc(-c3ccccc3)nn1)=C\CC[C@@]1(C)O[C@@H]21
[1]
  growth: -23.6% (active)
[2]
  growth: -25.8% (active)
[3]
  growth: 89.2%
[4]
  growth: 79.3%
[5]
  growth: 51.8%
[6]
  growth: -69.9% (active)
[7]
  growth: -62% (active)
[8]
  growth: 33.8%
[9]
  growth: -78% (active)
[10]
  growth: -65.3% (active)

## Cc1ccc(NC(=O)Cn2cc(CN3CCN(c4ccnc5cc(Cl)ccc45)CC3)nn2)cc1
[1]
  growth: 90%
[2]
  growth: 84.9%
[3]
  growth: 97.7%
[4]
  growth: 70.3%
[5]
  growth: 92.2%
[6]
  growth: 52.6%
[7]
  growth: 87.3%
[8]
  growth: 93.4%
[9]
  growth: 96%
[10]
  growth: 98.8%

## Cc1ccccc1/C=C/C(=O)c1cccc(OCCCOc2cccc(C(=O)/C=C/c3ccccc3C)c2)c1
[1]
  growth: 88.5% [3 µM]
[2]
  growth: 88.9% [3 µM]
[3]
  growth: 106% [3 µM]
[4]
  growth: 114% [3 µM]
[5]
  growth: 99.8% [3 µM]
[6]
  growth: 85.9% [3 µM]
[7]
  growth: 80.5% [3 µM]
[8]
  growth: 86% [3 µM]
[9]
  growth: 103% [3 µM]
[10]
  growth: 110% [3 µM]

## CCN(C)S(=O)(=O)Nc1cccc(Nc2ncnc3cc(NC(=O)CCl)ccc23)c1Cl
[1]
  growth: -27.1% (active)
[2]
  growth: 6.77% (active)
[3]
  growth: 73.9%
[4]
  growth: -50.1% (active)
[5]
  growth: -22.5% (active)
[6]
  growth: 24.6%
[7]
  growth: -70.6% (active)
[8]
  growth: 18.5%
[9]
  growth: -82.8% (active)
[10]
  growth: -33.9% (active)

## CCOC(=O)c1c(NC(=O)c2ccc(Cl)cc2)sc2c(CN(C)C)c(O)ccc12
[1]
  growth: 88%
[2]
  growth: 96.1%
[3]
  growth: 61.3%
[4]
  growth: 84.6%
[5]
  growth: 71.3%
[6]
  growth: 1.75% (active)
[7]
  growth: 76.5%
[8]
  growth: 69.6%
[9]
  growth: 69.8%
[10]
  growth: 5.48% (active)

## c1cnc2c(-c3nc4ccc5[nH]ncc5c4c4c3CCCC4)c[nH]c2c1
[1]
  growth: 22.4%
[2]
  growth: 42.6%
[3]
  growth: 21.3%
[4]
  growth: 15%
[5]
  growth: 7.48% (active)
[6]
  growth: 40.6%
[7]
  growth: -23.3% (active)
[8]
  growth: 16.6%
[9]
  growth: 32.5%
[10]
  growth: 26.7%

## CS(=O)(=O)Nc1cc(-c2ccc3ncnc(Nc4ccc5c(cnn5Cc5ccc(F)cc5)c4)c3c2)cnc1Cl
[1]
  growth: 43.8%
[2]
  growth: 66.8%
[3]
  growth: 60.7%
[4]
  growth: 43.5%
[5]
  growth: 61.5%
[6]
  growth: -17.5% (active)
[7]
  growth: 43.7%
[8]
  growth: 78.7%
[9]
  growth: 48.3%
[10]
  growth: 60.1%

## CC(=O)Oc1ccc(/C(=C(\C)c2ccc(Cl)cc2)c2ccc(OCCN3CCCCC3)cc2)cc1
[1]
  growth: 46.9%
[2]
  growth: 70.7%
[3]
  growth: 84.7%
[4]
  growth: 52.8%
[5]
  growth: 20.2%
[6]
  growth: 49.4%
[7]
  growth: 21.2%
[8]
  growth: 31.7%
[9]
  growth: -35.5% (active)
[10]
  growth: -52.4% (active)

## O=c1c2cnn(-c3ccccc3)c2n2c(CN3CCOCC3)nnc2n1-c1ccccc1
[1]
  growth: 108%
[2]
  growth: 104%
[3]
  growth: 108%
[4]
  growth: 78.1%
[5]
  growth: 102%
[6]
  growth: 81.3%
[7]
  growth: 41.2%
[8]
  growth: 76.9%
[9]
  growth: 92.6%
[10]
  growth: 96.5%

## CN(C)Cc1ccc(O)c(C(=O)O)c1
[1]
  growth: 104%
[2]
  growth: 108%
[3]
  growth: 109%
[4]
  growth: 106%
[5]
  growth: 105%
[6]
  growth: 95.5%
[7]
  growth: 102%
[8]
  growth: 109%
[9]
  growth: 107%
[10]
  growth: 117%

## Nc1n[nH]c2cccc(C#Cc3cccc(C(=O)Nc4cc(C(F)(F)F)cc(C(F)(F)F)c4)c3)c12
[1]
  growth: 73.8%
[2]
  growth: 42.7%
[3]
  growth: 96.7%
[4]
  growth: 93.8%
[5]
  growth: 76.5%
[6]
  growth: 36.9%
[7]
  growth: 35.1%
[8]
  growth: 80.4%
[9]
  growth: 103%
[10]
  growth: 81%

## CCCCCCCCCCCCCCCCCCOc1ccccc1CC(=O)OCC[N+](C)(C)C
[1]
  growth: 40.2%
[2]
  growth: 28.7%
[3]
  growth: 66.5%
[4]
  growth: 4.93% (active)
[5]
  growth: 13.5%
[6]
  growth: -14% (active)
[7]
  growth: 2.19% (active)
[8]
  growth: 11.5%
[9]
  growth: 20.8%
[10]
  growth: -67.3% (active)

## COc1cc(NS(=O)(=O)c2ccc(-c3cnc(C4CC4)o3)cc2)ccc1F
[1]
  growth: 33.6%
[2]
  growth: 36.7%
[3]
  growth: 49.5%
[4]
  growth: 41.8%
[5]
  growth: 18.7%
[6]
  growth: 33.8%
[7]
  growth: 0.251% (active)
[8]
  growth: 34.4%
[9]
  growth: 31.4%
[10]
  growth: 3.71% (active)

## Clc1cccc(Nc2ncnc3ccc(-c4cnc5[nH]ccc5c4)cc23)c1
[1]
  growth: 84.4%
[2]
  growth: 80%
[3]
  growth: 18.7%
[4]
  growth: 86.9%
[5]
  growth: 78.3%
[6]
  growth: 94.5%
[7]
  growth: 33.9%
[8]
  growth: 50.1%
[9]
  growth: -19.6% (active)
[10]
  growth: 83.4%

## COc1cccc(CNc2ccc3ncnc(Nc4ccc(F)c(Cl)c4)c3c2)c1
[1]
  growth: 69.6%
[2]
  growth: 71.4%
[3]
  growth: 34.1%
[4]
  growth: 82.5%
[5]
  growth: 78%
[6]
  growth: 76.8%
[7]
  growth: 18.6%
[8]
  growth: 53.1%
[9]
  growth: 71.2%
[10]
  growth: 91.3%

## CCN1C(=S)N(c2ccccc2)C2NC(=S)N(/N=C/C=C/c3ccccc3OC)C21 (stereo not given)
[1]
  growth: 32.7%
[2]
  growth: 58%
[3]
  growth: 45.6%
[4]
  growth: 36.9%
[5]
  growth: 3.12% (active)
[6]
  growth: 53.5%
[7]
  growth: -15.5% (active)
[8]
  growth: 11.4%
[9]
  growth: 29.4%
[10]
  growth: -2.82% (active)
